Laboratory results taken from the supplement of paper PMC3334620.
Whole data set: some 33,000 sequences, median “E-score (-0.5 to 0.5)” near -8e-05, cut for the highest 2% near 0.23. For the sample, the highest values were picked, then their nearest neighbours and some sequences at random.

target: T1, Nrg2 (UniProt P38082); test: PBM E-score (8-mer binding enrichment) (E-score (-0.5 to 0.5)); higher = stronger / more preferred TF binding; details: protein concentration: 100 nM; construct: GST-full length
T1 sequence: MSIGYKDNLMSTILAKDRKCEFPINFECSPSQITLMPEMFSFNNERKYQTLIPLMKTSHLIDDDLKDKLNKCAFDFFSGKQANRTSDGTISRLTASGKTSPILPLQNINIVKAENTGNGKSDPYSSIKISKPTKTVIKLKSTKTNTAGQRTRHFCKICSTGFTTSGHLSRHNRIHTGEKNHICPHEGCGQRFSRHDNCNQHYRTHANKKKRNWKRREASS
Procedure: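 Universal 'all 10-mer' protein binding microarrays (Agilent AMADID 015681) probed with GST-tagged S. cerevisiae TFs (full-length or DBD) made by in vitro transcription/translation (PURExpress), about 100-200 nM. Bound TF was detected with fluorescent anti-GST. Each ungapped 8-mer (which stands for itself and its reverse complement) is scored by the PBM enrichment score (E-score), a modified Wilcoxon-Mann-Whitney statistic from -0.5 to +0.5, computed with the Universal PBM Analysis Suite. Scale: above 0.35 generally sequence-specific binding.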

Sequence	PBM E-score
CTTGTTAA	0.0818
AGTAGATC	-0.0113
TAATACAA	0.235
TAATATAA	0.302
CCTTATCC	-0.23
AAGCTATC	0.153
CTGGCGCC	0.281
CATCTCTC	0.148
ATGGGGTA	0.127
CAATACAC	0.0544
AACCCCAT	0.07
CAAATAGA	0.296
ACGGATTG	0.168
CTTCGATC	-0.00647
GGTGGGGA	0.265
AAAGGAAA	0.0754
AAATTGGC	-0.012
ACTATTAA	0.175
GCGACCAC	-0.0633
AAACGGAT	0.205
ACAGAGCT	-0.214
CGCCAAAA	0.119

Sequence	PBM E-score
GCCCTGTA	0.208
CGAGCTCC	0.12
CTTGAAGC	-0.0505
ATATCTCG	0.0423
GTCCCCAC	-0.178
ATGCGCGC	0.23
TTCGCGAA	0.22
GACCGGAC	-0.168
ATTTACTC	0.271
CCGACAGA	0.141
GGAACGCA	0.0954
AGGGGTAG	-0.0372
AGAACAAA	0.208
CTGAGAAC	0.0907
AGGACCTA	0.114
AAGAATGG	0.0626
ACCAGAAG	-0.134
GATACATC	0.134
AATGGCAG	0.0917
AACGTTTC	-0.144
ACCCTGGG	0.328
AGCGCTTA	0.131

Sequence	PBM E-score
CGTGAATA	0.17
GAATTCCA	0.188
GAACTGTC	0.0447
AACTTTGT	0.251
AGGCTTCC	0.0147
GAGATACC	0.127
AAGGGTAG	0.0465
CAATTATC	0.289
ACTCGTTG	-0.109
AAAGCTTG	0.00751
CTCCGAAA	-0.0954
CAAGTTTC	-0.00709
AGGGACCG	0.231
ACGGTTAG	-0.312
CATATAAA	0.00613
CTTGCAAA	0.232
CTTATTAA	0.196
CCCTGTGA	0.059
CGGGACCG	-0.0394
CATCAGCG	-0.213
GATATATA	0.247
ATGCGCAA	0.182

Sequence	PBM E-score
ATACATAT	0.235
CATTTTCC	0.0879
TCAGAGCA	-0.0393
GAGCAAGA	-0.00443
AGCTTTAC	-0.26
GTGCAGCA	-0.172
ATGGAATG	-0.0148
CAATATTC	0.0479
CCCATGGG	0.323
AACTCGGT	-0.00163
CAAGGTCG	0.00137
GAAATGAA	0.29
AACCCCTG	0.055
ATTGTTAA	0.0152
CAAATGAA	-0.0303
CCCCTAGA	0.117
ACGCGCGG	0.192
AAGCCACA	-0.101
CAAGCGGC	0.0964
GAGCTCGA	0.183
